PubChem BioAssay AID1508601 (ICCB-Longwood Screening Facility, Harvard Medical School, 2020)
Screen size: about 5,700 compounds; about 85 (1%) were called active. Rule as the data show it: active = p53-positive nuclei above about 36% (passing the limit was not always enough); inactive = the rest. Only a selection was taken, and actives are over-represented in it overall.

Assays:
[1] = p53 stabilisation in HPV-positive human cells, imaging, p53-positive nuclei imaging, 24 h, 48 h (AID 1508601); conditions: 24/48 h
[2] = biological target: Cellular tumor antigen p53 (Homo sapiens) (UniProt P04637); assay: as above; conditions: 24/48 h, stronger effect = higher value
[3] = measured here: cell number at 24 h, Library stock concentration: 80 uM
[4] = measured here: cell number at 24 h, Library stock concentration: 400 uM
[5] = measured here: cell number at 24 h, Library stock concentration: 2 mM
[6] = measured here: cell number at 24 h, Library stock concentration: 10 mM
[7] = measured here: cell number at 48 h, Library stock concentration: 80 uM
[8] = measured here: cell number at 48 h, Library stock concentration: 400 uM
[9] = measured here: cell number at 48 h, Library stock concentration: 2 mM
[10] = measured here: cell number at 48 h, Library stock concentration: 10 mM
[11] = Library stock concentration: 80 uM
[12] = Library stock concentration: 400 uM
[13] = Library stock concentration: 2 mM
[14] = Library stock concentration: 10 mM
[15] = measured here: p53 positive nuclei at 24 h, Library stock concentration: 80 uM
[16] = measured here: p53 positive nuclei at 24 h, Library stock concentration: 400 uM
[17] = measured here: p53 positive nuclei at 24 h, Library stock concentration: 2 mM
[18] = measured here: p53 positive nuclei at 24 h, Library stock concentration: 10 mM
[19] = measured here: cell number at 24 h, Library stock concentration: 3.33 mM
[20] = measured here: cell number at 48 h, Library stock concentration: 3.33 mM
[21] = Library stock concentration: 3.33 mM
[22] = measured here: p53 positive nuclei at 24 h, Library stock concentration: 3.33 mM
[23] = measured here: cell number at 24 h, concentration not given here
[24] = measured here: cell number at 48 h, concentration not given here
[25] = measured here: p53 positive nuclei at 24 h, concentration not given here

Sequence of Cellular tumor antigen p53 (Homo sapiens) (P04637 whole entry, looked up): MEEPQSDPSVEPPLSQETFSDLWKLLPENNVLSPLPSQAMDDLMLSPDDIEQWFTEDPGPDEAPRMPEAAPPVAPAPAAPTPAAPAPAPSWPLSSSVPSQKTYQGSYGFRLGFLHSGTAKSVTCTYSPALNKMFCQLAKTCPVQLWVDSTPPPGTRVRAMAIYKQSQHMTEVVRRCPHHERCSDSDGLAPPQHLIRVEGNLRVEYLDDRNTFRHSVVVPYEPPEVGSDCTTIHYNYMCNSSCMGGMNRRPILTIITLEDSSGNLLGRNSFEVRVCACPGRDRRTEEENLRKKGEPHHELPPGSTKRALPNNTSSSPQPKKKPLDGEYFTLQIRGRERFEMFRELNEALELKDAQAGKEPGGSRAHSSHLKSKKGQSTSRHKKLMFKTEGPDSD

CCN1CCN(Cc2ccc(Nc3ncc4c(n3)N(C)c3ccccc3C(=O)N4C)cc2C(F)(F)F)CC1
nuclei count, normalised [1, 3]: 77.9%
nuclei count, normalised [1, 4]: 81%
nuclei count, normalised [1, 5]: 52.5%
nuclei count, normalised [1, 6]: 35.9%
nuclei count, normalised [1, 7]: 81.7%
nuclei count, normalised [1, 8]: 83.6%
nuclei count, normalised [1, 9]: 35.4%
nuclei count, normalised [1, 10]: 19.9%
p53-positive nuclei, normalised [2, 11]: -0.0235% (inactive)
p53-positive nuclei, normalised [2, 12]: -0.051% (inactive)
p53-positive nuclei, normalised [2, 13]: 1.78% (inactive)
p53-positive nuclei, normalised [2, 14]: 22.4% (inactive)
p53-positive nuclei, normalised [2, 15]: -0.148%
p53-positive nuclei, normalised [2, 16]: -0.0416%
p53-positive nuclei, normalised [2, 17]: -0.148%
p53-positive nuclei, normalised [2, 18]: 33.5%

CC1CCO[C@H]2Cn3cc(C(=O)NCc4ccc(F)cc4F)c(=O)c(O)c3C(=O)N12 (some centres not stated)
nuclei count, normalised [1, 19]: 106%
nuclei count, normalised [1, 20]: 103%
p53-positive nuclei, normalised [2, 21]: -0.143% (inactive)
p53-positive nuclei, normalised [2, 22]: -0.188%

CCCCC[C@H](O)/C=C/[C@H]1C2CC(CO2)[C@@H]1C/C=C\CCCC(=O)O (some centres not stated)
nuclei count, normalised [1, 23]: 83.4%
nuclei count, normalised [1, 24]: 84.7%
p53-positive nuclei, normalised ([2]; concentration not given here): 0.109% (inactive)
p53-positive nuclei, normalised [2, 25]: 0.00988%

CCN(CC)C(=O)N1CCN(C)CC1
nuclei count, normalised [1, 23]: 108%
nuclei count, normalised [1, 24]: 102%
p53-positive nuclei, normalised ([2]; concentration not given here): 0.000717% (inactive)
p53-positive nuclei, normalised [2, 25]: -0.0826%

CN1CCN(C(=S)SSC(=S)N2CCN(C)CC2)CC1
nuclei count, normalised [1, 3]: 108%
nuclei count, normalised [1, 4]: 109%
nuclei count, normalised [1, 5]: 60.3%
nuclei count, normalised [1, 6]: 52.3%
nuclei count, normalised [1, 7]: 109%
nuclei count, normalised [1, 8]: 109%
nuclei count, normalised [1, 9]: 53.9%
nuclei count, normalised [1, 10]: 37.3%
p53-positive nuclei, normalised [2, 11]: -0.131% (inactive)
p53-positive nuclei, normalised [2, 12]: -0.138% (inactive)
p53-positive nuclei, normalised [2, 13]: 39.2% (active)
p53-positive nuclei, normalised [2, 14]: 89.9% (active)
p53-positive nuclei, normalised [2, 15]: -0.116%
p53-positive nuclei, normalised [2, 16]: -0.0641%
p53-positive nuclei, normalised [2, 17]: 99.7%
p53-positive nuclei, normalised [2, 18]: 111%

CC(C)(CO)c1cc2cc(NC(=O)C3(c4ccc5c(c4)OC(F)(F)O5)CC3)c(F)cc2n1CC(O)CO (configuration not stated)
nuclei count, normalised [1, 3]: 99.2%
nuclei count, normalised [1, 4]: 104%
nuclei count, normalised [1, 5]: 106%
nuclei count, normalised [1, 19]: 118%
nuclei count, normalised [1, 6]: 113%
nuclei count, normalised [1, 7]: 105%
nuclei count, normalised [1, 8]: 107%
nuclei count, normalised [1, 9]: 110%
nuclei count, normalised [1, 20]: 120%
nuclei count, normalised [1, 10]: 111%
p53-positive nuclei, normalised [2, 11]: 0.0351% (inactive)
p53-positive nuclei, normalised [2, 12]: 0.0964% (inactive)
p53-positive nuclei, normalised [2, 13]: -0.0537% (inactive)
p53-positive nuclei, normalised [2, 21]: -0.0559% (inactive)
p53-positive nuclei, normalised [2, 14]: 0.115% (inactive)
p53-positive nuclei, normalised [2, 15]: 0.0925%
p53-positive nuclei, normalised [2, 16]: 0.0862%
p53-positive nuclei, normalised [2, 17]: -0.0708%
p53-positive nuclei, normalised [2, 22]: -0.244%
p53-positive nuclei, normalised [2, 18]: 0.119%

O=C(c1cc(-c2cncnc2)nc2cc(F)ccc12)N1CCCC1Cc1cccnc1 (configuration not stated)
nuclei count, normalised [1, 23]: 109%
nuclei count, normalised [1, 24]: 110%
p53-positive nuclei, normalised ([2]; concentration not given here): 0.0107% (inactive)
p53-positive nuclei, normalised [2, 25]: 0.143%

O=C1CN2Cc3c(ccc(Cl)c3Cl)N=C2N1
nuclei count, normalised ([1]; measured here: cell number at 24 h, Library stock concentration: 46 uM): 88.7%
nuclei count, normalised ([1]; measured here: cell number at 24 h, Library stock concentration: 278 uM): 80.4%
nuclei count, normalised ([1]; measured here: cell number at 24 h, Library stock concentration: 1.67 mM): 83.9%
nuclei count, normalised [1, 19]: 57.2%
nuclei count, normalised [1, 6]: 75.8%
nuclei count, normalised ([1]; measured here: cell number at 48 h, Library stock concentration: 46 uM): 45.1%
nuclei count, normalised ([1]; measured here: cell number at 48 h, Library stock concentration: 278 uM): 38.3%
nuclei count, normalised ([1]; measured here: cell number at 48 h, Library stock concentration: 1.67 mM): 40.9%
nuclei count, normalised [1, 20]: 24.8%
nuclei count, normalised [1, 10]: 40.2%
p53-positive nuclei, normalised ([2]; Library stock concentration: 46 uM): 85.8% (active)
p53-positive nuclei, normalised ([2]; Library stock concentration: 278 uM): 88.2% (active)
p53-positive nuclei, normalised ([2]; Library stock concentration: 1.67 mM): 89.8% (active)
p53-positive nuclei, normalised [2, 21]: 84.4% (active)
p53-positive nuclei, normalised [2, 14]: 87% (active)
p53-positive nuclei, normalised ([2]; measured here: p53 positive nuclei at 24 h, Library stock concentration: 46 uM): 5.38%
p53-positive nuclei, normalised ([2]; measured here: p53 positive nuclei at 24 h, Library stock concentration: 278 uM): 6.86%
p53-positive nuclei, normalised ([2]; measured here: p53 positive nuclei at 24 h, Library stock concentration: 1.67 mM): 6.48%
p53-positive nuclei, normalised [2, 22]: 11%
p53-positive nuclei, normalised [2, 18]: 6.76%

O=C1OC2(c3ccc(O)cc3Oc3cc(Oc4ccc(O)cc4)ccc32)c2ccccc21 (configuration not stated)
nuclei count, normalised [1, 23]: 105%
nuclei count, normalised [1, 24]: 107%
p53-positive nuclei, normalised ([2]; concentration not given here): -0.0688% (inactive)
p53-positive nuclei, normalised [2, 25]: -0.118%
